Measurements reported in PubChem BioAssay (EPA / NIEHS).
Inconclusive results are not listed. Active and inactive are the calls of the source. The calls were made as follows: active = hit-call score of the fitted dose curve at least 0.9, where 1 is the maximum; inconclusive = response in the unintended direction; inactive = score below 0.9.

Biological target: mouse Estrogen Receptor alpha (Era), Esr1 (gene 13982) (UniProt P19785)
Test: NVS_NR_mERa: NovaScreen (NVS) Nuclear Receptor Binding Assay for mouse Estrogen Receptor alpha (Era) (AID 2283378);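 also: hit means loss of bound radioligand signal relative to DMSO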
Experimental: NVS_NR_mERa is a biochemical, single-readout assay that uses extracted gene-proteins in a cell-free assay. Measurements were taken 18 hours after chemical dosing in a 96-well plate.NVS_NR_mERa is one of one assay component(s) measured or calculated from the NVS_NR_mERa assay. It is designed to make measurements of radioligand binding, a form of binding reporter, as detected with scintillation counting signals by Filter-based radiodetection technology.Data from the assay component NVS_NR_mERa was analyzed into 1 assay endpoint. This assay endpoint, NVS_NR_mERa, was analyzed in the positive analysis fitting direction relative to DMSO as the negative control and baseline of activity. Using a type of binding reporter, loss-of-signal activity can be used to understand changes in the binding as they relate to the gene Esr1. Furthermore, this assay endpoint can be referred to as a primary readout, because the performed assay has only produced 1 assay endpoint. To generalize the intended target to other relatable targets, this assay endpoint is annotated to the nuclear receptor intended target family, where the subfamily is steroidal.
Binding assays used specific radioligands (tritiated, iodinated) with non-radioactive competitive displacement ligands in agonist or antagonist protocols (as indicated) and various reference compounds and inhibitors to titrate specific binding to receptors and transporters. Most enzyme assays (CYPs, kinases, phosphatases, proteases, HDACs) used recombinant protein and specific substrates (fluorescence mostly, some colorimetric and radioactive) and inhibitors, followed by a biochemical separation of substrate and product. All assays for the biochemical HTS were initially run in duplicate at a single concentration (10 uM for CYP450 assays and 25 uM for all others). […] Each assay was run with positive and negative controls, and concurrent controls on every plate. The follow-up (secondary) screen tested active chemical-pairs in concentration series, as well as a few additional assays not tested in the primary screen, some selected negative inactives, and several cases re-run in the concentration series for confirmatory purposes.

Chain of mouse Estrogen Receptor alpha (Era), Esr1 (gene 13982) (P19785 whole entry, looked up): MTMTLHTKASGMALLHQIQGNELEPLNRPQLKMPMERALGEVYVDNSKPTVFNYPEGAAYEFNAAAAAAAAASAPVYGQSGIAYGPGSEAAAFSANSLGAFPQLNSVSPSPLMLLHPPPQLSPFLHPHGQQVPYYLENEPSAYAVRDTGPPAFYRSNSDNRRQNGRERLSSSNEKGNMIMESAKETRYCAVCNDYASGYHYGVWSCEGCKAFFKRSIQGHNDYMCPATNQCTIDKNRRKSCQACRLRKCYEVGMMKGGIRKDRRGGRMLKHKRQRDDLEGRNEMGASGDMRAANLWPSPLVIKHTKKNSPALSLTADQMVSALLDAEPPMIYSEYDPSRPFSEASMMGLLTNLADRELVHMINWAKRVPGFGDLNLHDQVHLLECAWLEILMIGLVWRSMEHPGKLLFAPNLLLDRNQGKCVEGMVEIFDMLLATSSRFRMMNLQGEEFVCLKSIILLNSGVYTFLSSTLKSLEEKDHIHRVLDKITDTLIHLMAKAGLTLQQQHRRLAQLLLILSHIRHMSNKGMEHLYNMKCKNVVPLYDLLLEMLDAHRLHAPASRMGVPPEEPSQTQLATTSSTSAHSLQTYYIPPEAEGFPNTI

**Q.** CCCCCCCCC=O was tested. Which outcome did it give?
**A.** Its outcome is “inactive”.

**Q.** With CCCCCCCCCC=O as the compound, how does the outcome read?
**A.** The outcome was “inactive”.

**Q.** COC(=O)C1=C(C)NC(C)=C(C(=O)OCCN(C)Cc2ccccc2)C1c1cccc([N+](=O)[O-])c1 (configuration not stated) was tested. Which outcome did it give?
**A.** Its outcome is “inactive”.

**Q.** Which outcome does the source give for O=C(O)CCSCCC(=O)O here?
**A.** Its outcome is “inactive”.

**Q.** For NC(=O)Nc1ccc(Cl)cc1, which outcome is on record?
**A.** Its outcome is “inactive”.

**Q.** Which outcome does the source give for O=C1c2ccccc2C(=O)N1SC1CCCCC1 here?
**A.** Its outcome is “inactive”.

**Q.** With O=Nc1ccc(Nc2ccccc2)cc1 as the compound, how does the AC50 read?
**A.** The AC50 was 46.4 µM (active).

**Q.** For CC1COc2ccccc2N1C(=O)C(Cl)Cl (configuration not stated), which AC50 is on record?
**A.** The AC50 was 1.88 µM (active).

**Q.** c1cc(C(c2ccc(OCC3CO3)cc2)c2ccc(OCC3CO3)cc2)ccc1OCC1CO1 (configuration not stated) was tested. Which outcome did it give?
**A.** The outcome was “inactive”.

**Q.** With CCCc1c(OCCCOc2ccc(OCC(=O)O)cc2)ccc(C(C)=O)c1O as the compound, how does the outcome read?
**A.** Its outcome is “inactive”.

**Q.** Which outcome does the source give for Clc1ccc2c(c1)C(N1CCNCC1)=Nc1ccccc1O2 here?
**A.** The outcome was “inactive”.

**Q.** Which outcome does the source give for Cc1cc(C2(c3cc(C)c(O)cc3C)OS(=O)(=O)c3ccccc32)c(C)cc1O here?
**A.** Its outcome is “inactive”.
